This is part of a sample that, as a whole, favours compounds with a hit. Of some 79,000 tested, about 15% had one in any assay. Calls of active or inactive are those of the source. No stated cut-off is given here; in the data, active means growth inhibition above about 70%; inactive means the rest.
What was measured:
[1] = NCI Yeast Anticancer Drug Screen. Data for the sgs1 strain (AID 173);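 further: 0% = growth of vehicle-only control cultures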; settings: S. cerevisiae sgs1 mutant, hits give high values
Outline: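 Screen format: yeast with repair or checkpoint alterations, compound exposure, growth read relative to vehicle.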

[2] = NCI Yeast Anticancer Drug Screen. Data for the mlh1 rad18 strain (AID 175); settings: S. cerevisiae mlh1 rad18 strain growth inhibition, hits give high values
Outline: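 Vehicle-treated cultures served as the reference for growth inhibition in a yeast strain carrying DNA damage repair alterations exposed to each compound.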

[3] = NCI Yeast Anticancer Drug Screen. Data for the rad18 strain (AID 177); settings: S. cerevisiae rad18 mutant growth inhibition, hits give high values
Outline: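 Test articles were incubated with altered yeast defective in DNA damage repair. Results are given as inhibition of growth versus vehicle.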

[4] = NCI Yeast Anticancer Drug Screen. Data for the rad50EPP+ strain (AID 151);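 further: 0% = growth of vehicle-treated control cultures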; settings: S. cerevisiae rad50 mutant strain, hits give high values
Outline: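 In this screen, rad50EPP+ yeast were exposed to compounds. Growth inhibition was scored against vehicle-treated controls.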

[5] = NCI Yeast Anticancer Drug Screen. Data for the mgt1 strain (AID 153); settings: S. cerevisiae mgt1 mutant growth inhibition, hits give high values
Outline: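 mgt1 strain exposed; growth vs vehicle control recorded as inhibition.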

[6] = NCI Yeast Anticancer Drug Screen. Data for the rad50 strain (AID 155);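 further: 0% = growth of vehicle-only cultures of the same strain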; settings: S. cerevisiae rad50 strain growth inhibition, hits give high values
Outline: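 Compounds were tested on a yeast strain with an engineered DNA damage repair alteration; the reported value is growth inhibition normalised to vehicle treatment.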

[7] = NCI Yeast Anticancer Drug Screen. Data for the mec2-1 strain (AID 157); settings: S. cerevisiae mec2-1 strain, hits give high values
Outline: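 Vehicle-treated cultures served as reference for growth inhibition of compound-exposed mec2-1 yeast.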

[8] = NCI Yeast Anticancer Drug Screen. Data for the rad14 strain (AID 159);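 further: 0% = growth of vehicle-treated control cultures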; settings: S. cerevisiae rad14 strain growth inhibition, hits give high values
Outline: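 Compound-treated yeast with a defined DNA-repair lesion; growth inhibition normalised to vehicle-treated cultures.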

[9] = NCI Yeast Anticancer Drug Screen. Data for the sgs1 mgt1 strain (AID 161);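 further: 0% = growth of cultures given vehicle only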; settings: S. cerevisiae sgs1 mgt1 strain, hits give high values
Outline: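 Test agents were incubated with a DNA-repair-mutant yeast strain. Growth was then read and compared against vehicle-treated controls.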

[10] = NCI Yeast Anticancer Drug Screen. Data for the CLN2oe strain (AID 163);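 further: 0% = growth of vehicle-only control cultures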; settings: S. cerevisiae CLN2oe strain, hits give high values
Outline: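 Inhibition relative to vehicle-treated yeast is reported. Cells: strain with genetic alteration in cell-cycle control, grown with compound.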

[11] = NCI Yeast Anticancer Drug Screen. Data for the cln2 rad14 strain (AID 165);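 further: 0% = growth equal to vehicle treated cultures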; settings: S. cerevisiae cln2 rad14 strain, hits give high values
Outline: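 Each compound was tested on cln2 rad14 yeast. Inhibition of growth was calculated against vehicle-exposed controls.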

[12] = NCI Yeast Anticancer Drug Screen. Data for the bub3 strain (AID 167); settings: S. cerevisiae bub3 mutant strain, hits give high values
Outline: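 Growth of a checkpoint-deficient yeast mutant is measured after compound exposure. Values represent inhibition relative to vehicle.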

[13] = NCI Yeast Anticancer Drug Screen. Data for the wt2 strain (AID 169);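 further: 0% = growth of vehicle-treated yeast cultures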; settings: S. cerevisiae wt2 strain growth inhibition, hits give high values
Outline: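 Inhibition of yeast growth was determined after compound treatment, normalised to controls receiving only vehicle.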

[14] = NCI Yeast Anticancer Drug Screen. Data for the mlh1 strain (AID 171);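 further: 0% = growth of vehicle-treated control cultures of the same strain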; settings: S. cerevisiae mlh1 strain growth inhibition, hits give high values
Outline: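 Vehicle-normalised growth inhibition of a repair- or checkpoint-altered yeast strain following compound treatment.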

[15] = NCI Yeast Anticancer Drug Screen. Data for the wt1 strain (AID 149);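 further: 0% = growth of vehicle-treated wt1 cultures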; settings: S. cerevisiae wt1 strain (SPY 50644) growth inhibition, hits give high values
Outline: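 Readout: yeast growth inhibition, normalised to vehicle controls, in the wt1 strain exposed to test compounds.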

[16] = at 5.0 µM (retest, dose inferred, filed as 0.5)
[17] = at 50.0 µM (retest, dose inferred, filed as 5.0)

Measured: growth inhibition

c1ccc(C2=NNC3c4ccccc4-c4ccccc4N3C2)cc1 (stereo not drawn)
inactive: [1]; at 1.2 µM -3% | [1]; at 3.7 µM -4% | [1]; at 11.0 µM -5% | [1]; at 33.0 µM 2% | [1]; at 100.0 µM 16% | [2]; [16] 11% | [2]; [17] 50% | [2]; at 50.0 µM 34% | [3]; at 1.2 µM 0% | [3]; at 3.7 µM 0% | [3]; at 11.0 µM -2% | [3]; at 33.0 µM 7% | [3]; at 100.0 µM 55%

CCOc1ccc2ccc3cccnc3c2n1
inactive: [4]; at 1.2 µM -8% | [4]; at 3.7 µM 11% | [4]; at 11.0 µM 23% | [4]; at 33.0 µM 61% | [5]; at 1.2 µM -4% | [5]; at 3.7 µM 8% | [5]; at 11.0 µM -10% | [5]; at 33.0 µM 34% | [5]; at 100.0 µM 68% | [6]; at 1.2 µM -5% | [6]; at 3.7 µM 12% | [6]; [16] -1% | [6]; at 11.0 µM 26% | [6]; at 33.0 µM 59% | [6]; [17] 40% | [6]; at 50.0 µM 69% | [7]; at 1.2 µM -4% | [7]; at 3.7 µM -5% | [7]; [16] -3% | [7]; at 11.0 µM 8% | [7]; at 33.0 µM 13% | [7]; [17] 28% | [7]; at 50.0 µM 47.2% | [7]; at 100.0 µM 35% | [8]; at 1.2 µM -4% | [8]; at 3.7 µM 4% | [8]; at 11.0 µM -1% | [8]; at 33.0 µM 7% | [8]; at 100.0 µM 68% | [9]; [16] -8% | [9]; [17] 66% | [10]; at 1.2 µM -18% | [10]; at 3.7 µM -7% | [10]; at 11.0 µM -14% | [10]; at 33.0 µM 4% | [10]; at 100.0 µM 22% | [11]; [16] -33% | [11]; [17] -17% | [11]; at 50.0 µM -3.9% | [12]; at 1.2 µM -4% | [12]; at 3.7 µM -3% | [12]; [16] -9% | [12]; at 11.0 µM 1% | [12]; at 33.0 µM 36% | [12]; [17] 52% | [12]; at 50.0 µM 59% | [13]; at 1.2 µM 0% | [13]; at 3.7 µM 2% | [13]; at 11.0 µM 8% | [13]; at 33.0 µM 37% | [13]; at 100.0 µM 66% | [14]; at 1.2 µM -3% | [14]; at 3.7 µM -1% | [14]; at 11.0 µM 17% | [14]; at 33.0 µM 54% | [14]; at 100.0 µM 63% | [1]; at 1.2 µM -3% | [1]; at 3.7 µM 1% | [1]; at 11.0 µM 9% | [1]; at 33.0 µM 40% | [1]; at 100.0 µM 63% | [3]; at 1.2 µM -3% | [3]; at 3.7 µM 8% | [3]; at 11.0 µM 23% | [3]; at 33.0 µM 60%
active: [4]; at 100.0 µM 88% | [6]; at 100.0 µM 74% | [9]; at 50.0 µM 70.6% | [12]; at 100.0 µM 70% | [3]; at 100.0 µM 72%

OC(c1ccc(Br)cc1)(c1cccs1)C1CC1 (stereo not drawn)
inactive: [15]; at 1.2 µM -19% | [15]; at 3.7 µM 3% | [15]; at 11.0 µM 17% | [4]; at 1.2 µM 3% | [4]; at 3.7 µM 35% | [4]; at 11.0 µM 27% | [4]; at 33.0 µM 17% | [7]; at 1.2 µM 18% | [7]; at 3.7 µM 22% | [7]; [16] 61% | [7]; at 11.0 µM 53% | [8]; at 1.2 µM 5% | [8]; at 3.7 µM 13% | [8]; at 11.0 µM 27% | [9]; [16] -7% | [10]; at 1.2 µM 6% | [10]; at 3.7 µM 2% | [10]; at 11.0 µM 26% | [11]; [16] 45% | [12]; at 1.2 µM 38% | [12]; at 3.7 µM 48% | [12]; [16] 48% | [12]; at 11.0 µM 62% | [13]; at 1.2 µM -12% | [13]; at 3.7 µM 8% | [13]; at 11.0 µM 31% | [14]; at 1.2 µM -15% | [14]; at 3.7 µM 4% | [14]; at 11.0 µM 38% | [1]; at 1.2 µM 17% | [1]; at 3.7 µM 29% | [1]; at 11.0 µM 57% | [2]; [16] 46% | [3]; at 1.2 µM 1% | [3]; at 3.7 µM 24% | [3]; at 11.0 µM 54%
active: [15]; at 33.0 µM 97% | [15]; at 100.0 µM 96% | [4]; at 100.0 µM 91% | [7]; at 33.0 µM 99% | [7]; [17] 100% | [7]; at 50.0 µM 93.2% | [7]; at 100.0 µM 97% | [8]; at 33.0 µM 97% | [8]; at 100.0 µM 97% | [9]; [17] 99% | [10]; at 33.0 µM 96% | [10]; at 100.0 µM 96% | [11]; [17] 99% | [12]; at 33.0 µM 94% | [12]; [17] 100% | [12]; at 100.0 µM 93% | [13]; at 33.0 µM 97% | [13]; at 100.0 µM 96% | [14]; at 33.0 µM 96% | [14]; at 100.0 µM 95% | [1]; at 33.0 µM 95% | [1]; at 100.0 µM 95% | [2]; [17] 100% | [2]; at 50.0 µM 92% | [3]; at 33.0 µM 94% | [3]; at 100.0 µM 91%

O=C(O)CN(CCNC(=O)OCC1c2ccccc2-c2ccccc21)CCNC(=O)OCC1c2ccccc2-c2ccccc21
inactive: [4]; at 1.2 µM 0% | [4]; at 3.7 µM 4% | [4]; at 11.0 µM 5% | [4]; at 33.0 µM 7% | [4]; at 100.0 µM 5% | [5]; at 1.2 µM -4% | [5]; at 3.7 µM -1% | [5]; at 11.0 µM 9% | [6]; at 1.2 µM -3% | [6]; at 3.7 µM -9% | [6]; [16] -21% | [6]; at 11.0 µM 11% | [6]; [17] 36% | [7]; at 1.2 µM -3% | [7]; at 3.7 µM -5% | [7]; [16] -10% | [7]; at 11.0 µM -3% | [7]; [17] -6% | [8]; at 1.2 µM 0% | [8]; at 3.7 µM 1% | [8]; at 11.0 µM 34% | [9]; [16] -1% | [9]; [17] -4% | [10]; at 1.2 µM -1% | [10]; at 3.7 µM 1% | [10]; at 11.0 µM 2% | [11]; [16] 3% | [11]; [17] 15% | [12]; at 1.2 µM -1% | [12]; at 3.7 µM 0% | [12]; [16] -16% | [12]; at 11.0 µM 1% | [12]; [17] -9% | [13]; at 1.2 µM -3% | [13]; at 3.7 µM -3% | [14]; at 1.2 µM -1% | [14]; at 3.7 µM -3% | [14]; at 11.0 µM 11% | [1]; at 1.2 µM 0% | [1]; at 3.7 µM -1% | [1]; at 11.0 µM 9% | [2]; [16] 3% | [2]; [17] 62% | [3]; at 1.2 µM -2% | [3]; at 3.7 µM -2% | [3]; at 11.0 µM 4%
active: [5]; at 33.0 µM 98% | [5]; at 100.0 µM 95% | [6]; at 33.0 µM 97% | [6]; at 50.0 µM 93.7% | [6]; at 100.0 µM 94% | [7]; at 33.0 µM 98% | [7]; at 50.0 µM 95.3% | [7]; at 100.0 µM 96% | [8]; at 33.0 µM 98% | [8]; at 100.0 µM 95% | [9]; at 50.0 µM 95.5% | [10]; at 33.0 µM 96% | [10]; at 100.0 µM 90% | [11]; at 50.0 µM 93.5% | [12]; at 33.0 µM 93% | [12]; at 50.0 µM 95% | [12]; at 100.0 µM 94% | [13]; at 11.0 µM 75% | [13]; at 33.0 µM 98% | [13]; at 100.0 µM 95% | [14]; at 33.0 µM 98% | [14]; at 100.0 µM 96% | [1]; at 33.0 µM 97% | [1]; at 100.0 µM 94% | [2]; at 50.0 µM 95.1% | [3]; at 33.0 µM 95% | [3]; at 100.0 µM 94%

— PubChem BioAssay (NCI)
